Shown are actives, neighbours in structure and some others; about 2.3% of the full set was active somewhere.
CHO-K1 Ca antag = M1 antagonist counterscreen hit in parental CHO-K1 cells | ATP-induced calcium, Fluo-8 fluorescence | inhibition, % at 3 µM | 0.6% of 360,000 active | AID 602250;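 active = inhibition above a per-plate cutoff, the plate's mean sample inhibition plus 3 SD, cut at about 24% in these data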;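 note: 0% = DMSO plus EC80 ATP and 100% = DMSO alone without ATP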
CHRM1 PAM = potentiates human M1 receptor response to acetylcholine. CHO-K1 hM1, Fluo-8 calcium fluorescence, ACh EC20; 0% = ACh EC20, 100% = maximal ACh. activation, % at 3 µM. 0.088% of 360,000 active. P11229; in the data active = activation above about 19%, passing the limit was not always enough
Target sequence (P11229 whole entry, looked up): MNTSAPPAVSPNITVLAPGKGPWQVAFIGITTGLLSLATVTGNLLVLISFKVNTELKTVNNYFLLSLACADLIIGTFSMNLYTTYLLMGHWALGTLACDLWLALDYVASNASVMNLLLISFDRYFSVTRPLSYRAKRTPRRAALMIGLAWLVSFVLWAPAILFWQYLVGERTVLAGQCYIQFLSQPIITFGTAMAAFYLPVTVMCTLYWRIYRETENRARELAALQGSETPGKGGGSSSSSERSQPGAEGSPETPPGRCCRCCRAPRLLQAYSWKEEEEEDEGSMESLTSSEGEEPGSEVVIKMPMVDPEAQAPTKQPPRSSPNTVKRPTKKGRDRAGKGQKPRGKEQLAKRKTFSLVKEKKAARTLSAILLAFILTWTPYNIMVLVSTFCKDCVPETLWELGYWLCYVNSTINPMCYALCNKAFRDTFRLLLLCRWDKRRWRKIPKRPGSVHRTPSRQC
M1 ag = human M1 muscarinic receptor agonism; CHO-K1 hM1, Fluo-8 calcium fluorescence, agonist mode; 0% DMSO, 100% acetylcholine EC100; AID 588814; 0.33% of 360,000 active; activation, % at 3 µM;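 active = activation above the run's mean compound activation plus 3 SD, cut at about 16% in these data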;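 note: peak over basal fluorescence ratio within a 140 s kinetic read after compound addition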
M1 PAM parental = M1 PAM counterscreen hit in parental CHO-K1 cells; ATP EC20, Fluo-8 calcium fluorescence; 0% at ATP EC20, 100% at ATP max; activation, % at 3 µM; 0.02% of 360,000 active;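 active = activation above the run cutoff, the mean activation of all test compounds plus 3 SD, cut at about 40% in these data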;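 note: peak over basal fluorescence ratio in a 140 s read after ATP addition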
CHRM1 antagonist = blocks human M1 muscarinic receptor; 1.3% of 360,000 active; AID 588852; P11229; CHO-K1 hM1, Fluo-8 calcium fluorescence, ACh EC80 antagonist; inhibition, % at 3 µM;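 active = percent inhibition above its own plate's cutoff, namely the mean of that plate's compound wells plus 3 SD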;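 note: peak over basal fluorescence ratio during 140 s after agonist addition; 0% = ACh EC80 plus DMSO and 100% = DMSO alone without agonist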
CHO-K1 Ca ag = M1 agonist counterscreen hit in parental CHO-K1 cells | Fluo-8 calcium fluorescence; scaled to maximal ATP response, vehicle zero | activation, % at 3 µM | 0.48% of 360,000 active; in the data active = activation above about 15%;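 note: untransfected CHO-K1 host cells lacking M1 receptor as counterscreen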
* hit, by the source's call.

Screening C[C@H]1OC[C@@H](C[N+](C)(C)C)O1 returned CHO-K1 Ca antag -1, CHRM1 PAM -10, M1 ag 121*, M1 PAM parental 11, CHRM1 antagonist 83* and CHO-K1 Ca ag 2.
Screening CN1CCN(Cc2ccccc2Sc2ccccc2)CC1 returned CHO-K1 Ca antag -10, CHRM1 PAM -22, M1 ag -10, M1 PAM parental 11, CHRM1 antagonist 100* and CHO-K1 Ca ag 3.
Cn1c(O)c(/C=N/N2CCOCC2)c(=O)n(C)c1=S was read as CHO-K1 Ca antag -5, CHRM1 PAM 5, M1 ag -3, M1 PAM parental 12, CHRM1 antagonist -4 and CHO-K1 Ca ag 1.
`CCCC(=O)OCC[N+](C)(C)C` gave CHO-K1 Ca antag -1, CHRM1 PAM -19, M1 ag 43*, M1 PAM parental 13, CHRM1 antagonist -12 and CHO-K1 Ca ag 0.
CCCCCCC(Cl)(Cn1ccnc1)c1ccccc1 (stereo not drawn) was read as CHO-K1 Ca antag -4, CHRM1 PAM -24, M1 ag -6, M1 PAM parental 22, CHRM1 antagonist 33* and CHO-K1 Ca ag 1.
For O=C1NC(=O)N(c2cccc(Cl)c2)C(=O)/C1=C\c1ccc(Sc2nc3ccccc3[nH]2)o1 the results were CHO-K1 Ca antag 12, CHRM1 PAM -13, M1 ag 24*, M1 PAM parental -2, CHRM1 antagonist 9 and CHO-K1 Ca ag 27*.
Screening CC(C)(C)c1ccc(C(=O)C2CCCN(C3CCC3)C2)cc1 (stereo not drawn) returned CHO-K1 Ca antag -8, CHRM1 PAM -22, M1 ag -7, M1 PAM parental 16, CHRM1 antagonist 52* and CHO-K1 Ca ag 1.
Cc1ccc2[nH]c(C)c(CCNCc3cccnc3)c2c1 was read as CHO-K1 Ca antag 10, CHRM1 PAM 11, M1 ag -3, M1 PAM parental -14, CHRM1 antagonist -1 and CHO-K1 Ca ag 0.
Screening CNC(=O)Oc1cccc(-c2cn3cc(Cl)ccc3n2)c1 returned CHO-K1 Ca antag 4, CHRM1 PAM 27*, M1 ag -1, M1 PAM parental -4, CHRM1 antagonist 9 and CHO-K1 Ca ag 0.
For CCOC(=O)C1(CCCc2ccccc2)CCN(C2CCCC2)CC1 the results were CHO-K1 Ca antag 5, CHRM1 PAM -18, M1 ag -14, M1 PAM parental -2, CHRM1 antagonist 12 and CHO-K1 Ca ag 1.
`CC/C(=N\Nc1ccccc1)c1c(O)n(C)c(=O)n(C)c1=O` gave CHO-K1 Ca antag -4, CHRM1 PAM 6, M1 ag 0, M1 PAM parental 9, CHRM1 antagonist -7 and CHO-K1 Ca ag 1.
`CN1CN(c2ccccc2)C2(CCN(CCCSc3ccccc3NC(=O)/C=C/c3ccccc3)CC2)C1=O` gave CHO-K1 Ca antag 35*, CHRM1 PAM -34, M1 ag 47*, M1 PAM parental -26, CHRM1 antagonist 55* and CHO-K1 Ca ag 62*.
`CN1/C(=C\C=C2C(=O)NC(=O)NC2=O)C(C)(C)c2ccccc21` gave CHO-K1 Ca antag 8, CHRM1 PAM -9, M1 ag 29*, M1 PAM parental -2, CHRM1 antagonist 15 and CHO-K1 Ca ag 25*.
`CCOC(=O)CC(SP1(=S)OCC2(CC=CCC2)CO1)C(=O)OCC` (stereo not drawn) gave CHO-K1 Ca antag -1, CHRM1 PAM -21, M1 ag 1, M1 PAM parental -6, CHRM1 antagonist 24* and CHO-K1 Ca ag 10.
`COc1ccc(CNC(=O)CCC(=O)N2C[C@H]3C[C@H](C2)c2cccc(=O)n2C3)cc1` gave CHO-K1 Ca antag -4, CHRM1 PAM 4, M1 ag -4, M1 PAM parental 7, CHRM1 antagonist -10 and CHO-K1 Ca ag 0.
For C=CCNC(=S)N1Cc2ccccc2-n2nncc2C1 the results were CHO-K1 Ca antag 7, CHRM1 PAM -1, M1 ag -3, M1 PAM parental -8, CHRM1 antagonist 1 and CHO-K1 Ca ag 0.

Source: PubChem
